This is an account of results in PubChem BioAssay AID504608 (National Center for Advancing Translational Sciences (NCATS), 2011).

Activity calls are given as the source filed them. Calls follow the shape of the dose curve; as a rule, active = well fitted inhibition curve with a large enough effect; inconclusive = small, poorly fitted or top-dose-only effect; inactive = flat fitted curve, though single readings scatter.

The assay can be described thus: Quantitative high throughput screen for delayed death inhibitors of the malarial parasite plastid, 48 hour incubation. Conditions: P. falciparum in erythrocytes, luciferase growth. From the text: NIH Molecular Libraries Probe Production Network [MLPCN] NIH Chemical Genomics Center [NCGC] MLPCN Grant: R21 NS059500 Assay Provider: David Fidock and Eric Ekland, Columbia University The goal of this screen is to discover new antimalarial compounds that act by inhibiting the development of the apicoplast in the malarial parasite Plasmodium falciparum. The biochemical processes that make this organelle essential for erythrocytic stage parasites are not well understood. However, antibiotics, such as azithromycin and tetracycline, which target the apicoplast translational machinery, have a potent antimalarial effect. […] We have developed a cell-based assay that measures parasite growth based on the expression of an integrated copy of a firefly luciferase reporter. To detect small molecules that cause this 'delayed death' phenotype, erythrocytes infected with the luciferase-expressing parasites were incubated with compounds for either one or two generations, corresponding to 48 and 96 hours, respectively. Compounds that inhibit parasite growth in the second generation, but not the first, should be enriched in antimalarials that target the apicoplast. Growth inhibition is detected by a decrease in luciferase activity
Four microliters of culture medium (RPMI 1640 with 0.5% w/v Albumax (GIBCO), 24 mM sodium bicarbonate and 10 ug/mL gentamycin) were dispensed by a Multi-drop Combi into white solid 1536-well plates (Grenier) and 23 nL compound was added by a pin tool. Four microliters of infected erythrocytes (2% hematocrit, 0.1% parasitemia final concentration) in culture medium were dispensed and the plates incubated for 48 hours at 37 C in 5% CO2. Two microliters of luciferase detection reagent was added and luminescence was detected by a ViewLux (PerkinElmer) reader
Regarding `C[C@@H]1CN([C@@H](C)CO)C(=O)c2cc(NC(=O)Nc3ccccc3)ccc2O[C@@H](C)CCCCO[C@H]1CN(C)C(=O)Oc1ccccc1`, the Potency was 5.04 µM (active).

Consider `COCCOC(=O)N(C)C[C@@H]1OCCCC[C@H](C)Oc2ccc(NC(=O)Nc3ccccc3)cc2C(=O)N([C@@H](C)CO)C[C@H]1C`, for which the Potency is 14.2 µM (active).

In the case of `COc1ccc(COC[C@H](C)N2C[C@@H](C)[C@H](CN(C)S(=O)(=O)c3ccc(F)cc3)OCCCC[C@H](C)Oc3ccc(NC(=O)Nc4ccccc4)cc3C2=O)cc1`, the Potency was 0.0036 µM (active).
